# Compounds without any hit were thinned out: in the full panel of roughly 83,000, 20% have a hit.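 Assay: single dose, 48 h. Readout: percent growth (0 = no net growth; negative = cell death). Active: <10.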 Active and inactive are the calls of the source.
# System: PC-3 prostate
# Test: NCI-60 one-dose screen, 48 h (100 = growth as untreated, 0 = no growth, -100 = all killed)
# Details: 10 µM
# Experimental: Growth inhibition of the PC-3 human tumor cell line is measured as a screen for anti-cancer activity. Cells are grown in 96 well plates and exposed to the test compound for 48 hours. Compounds are tested at a single concentration, which is 10^-5 M for most compounds. The reported endpoint is percent growth (GI% or GIPRCNT), where numbers from 0 - 100% represent growth inhibition, and numbers from -100% - 0 represent cell death. For example, a value of 40 represents 60% growth inhibition. A value of 0 means no net growth occurred over the course of the experiment. A value of -40 indicates 40% of cells at the beginning of the experiment died by the end of the experiment. A value of -100 means all cells are dead at the end of the experiment.
# NCI-60 Human Tumor Cell Lines Screen was performed using the standard one-dose NCI protocol, which is described in more detail at https://dtp.cancer.gov/discovery_development/nci-60/default.htm.
# Compounds with GIPRCNT values below 10 were considered active. Activity score was based on GIPRCNT using the following formula: […]
# Score is 0 for GIPRCNT values of 100 or above, 50 for GIPRCNT values of 0, and 100 for GIPRCNT values of -100.
row,SMILES,growth
1,COc1ccc(/C=C/C(=O)c2nc3ccccc3n2Cc2ccc(Br)cc2)cc1,57.4% (inactive)
2,CC12CCC3(CCC(=O)NCCCNc4ccnc5cc(Cl)ccc45)[C@@](C)(OO[C@]3(C)O1)O2,28.3% (inactive)
3,O=C([Se]C1C=CCCC1)c1ccc(C(=O)[Se]C2C=CCCC2)s1 (stereo not given),-16.5% (active)
4,CCOP(=O)(OCC)C(NC(C)=O)C(=O)SCCN (stereo not given),116% (inactive)
5,C#CC[Se]C(=O)c1ccc(C(=O)[Se]CC#C)s1,44.9% (inactive)
6,O=C(/C=C/c1ccco1)c1nc2ccccc2n1Cc1ccc(F)cc1,65.6% (inactive)
7,COC(=O)CCn1c(-c2ccc(-n3cc(-c4ccc(O[C@H]5O[C@@H]6OC7(C)CC[C@H]8[C@H](C)CC[C@@H]([C@H]5C)[C@@]68OO7)cc4)nn3)cc2)nc2ccccc21,25.7% (inactive)
8,C[C@H]1[C@@H](CC(=O)N[C@@H](Cc2coc3ccccc23)B(O)O)O[C@@H]2OC3(C)CC[C@H]4[C@H](C)CC[C@@H]1[C@@]24OO3,-25.6% (active)
9,COCCOCCOCCOc1ccc(-n2cc(-c3ccc(O[C@H]4O[C@@H]5OC6(C)CC[C@H]7[C@H](C)CC[C@@H]([C@H]4C)[C@@]57OO6)cc3)nn2)cc1,28% (inactive)
10,COC(=O)c1ccc(-n2cc(CCCN(CCNc3ccnc4cc(Cl)ccc34)C(=O)CCC(=O)O[C@@H]3O[C@@H]4OC5(C)CC[C@H]6[C@H](C)CC[C@@H]([C@H]3C)[C@@]46OO5)nn2)cc1,39.7% (inactive)
11,C[C@H]1[C@H](OC(=O)CCC(=O)Nc2cnccn2)O[C@@H]2OC3(C)CC[C@H]4[C@H](C)CC[C@@H]1[C@@]24OO3,36.6% (inactive)
12,CC1=C(CCC=O)C2=C(C)C3(CC3)[C@@](C)(O)C(=O)C2=C1,-40.6% (active)
13,N#C[Se]CC(=O)Nc1cccc(C(F)(F)F)c1,26.8% (inactive)
14,CC1=C2C(=C[C@@](C)(COP(=O)(Oc3ccccc3)Oc3ccccc3)[C@@H]2O)C(=O)[C@@](C)(O)C12CC2,-31% (active)
15,CC12OOC(C)(OO1)C2CCC(=O)OCCNc1ccnc2cc(Cl)ccc12 (stereo not given),53.6% (inactive)
16,O=C(/C=C/c1ccccc1)c1nc2ccccc2n1Cc1ccc(F)cc1,-33.5% (active)
17,COc1ccc(OC)c(/C=C/C(=O)c2nc3ccccc3n2Cc2ccc(F)cc2)c1,0.247% (active)
18,COc1cc(OC)c(S(=O)(=O)N(CCCl)CCCl)cc1C(=O)/C=C/c1ccc(C)cc1,67.6% (inactive)
19,COC(=O)C[C@](O)(CCC(C)C)C(=O)O[C@H]1C(OC)=C[C@@]23CCCN2CCc2cc4c(cc2[C@@H]13)OCO4,-23.5% (active)
20,COc1ccc2cc([C@H](C)C(=O)[Se]CCC#N)ccc2c1,-10.1% (active)

row,SMILES,growth
1,O=C(/C=C/c1ccc(Cl)cc1)c1nc2ccccc2n1Cc1ccc(F)cc1,19.5% (inactive)
2,CC(=C\C(=O)Oc1ccc2c3c1OC1C(O)CCC4(O)C(C2)N(CC2CCC2)CCC314)/C=C1\CCCc2ccccc21 (stereo not given),40.8% (inactive)
3,CC(C)C[C@H](NC(=O)CNC(=O)C[C@H]1O[C@@H]2OC3(C)CC[C@H]4[C@H](C)CC[C@@H]([C@H]1C)[C@@]24OO3)B(O)O,4.1% (active)
4,O=C(/C=C/c1ccc(Cl)cc1)c1nc2ccccc2n1Cc1ccc(Br)cc1,36.6% (inactive)
5,C=CCN=C([Se])NC(=O)c1ccc2c(c1)OCO2,40.1% (inactive)
6,CN(C)CCc1cn(C2CCC2)c2cccc(O)c12,59.9% (inactive)
7,Cc1c2oc3c(C)ccc(C(=O)N[C@@H]4C(=O)N[C@H](C(C)C)C(=O)N5CCC[C@H]5C(=O)N(C)CC(=O)N(C)[C@@H](C(C)C)C(=O)OC4C)c3nc-2c(C(=O)N[C@@H]2C(=O)N[C@H](C(C)C)C(=O)N3CC(=O)C[C@H]3C(=O)N(C)CC(=O)N(C)[C@@H](C(C)C)C(=O)OC2C)c(N)c1=O (stereo not given in full),1.32% (active)
8,O=C(/C=C/c1cccc(Br)c1)c1nc2ccccc2n1Cc1ccc(Br)cc1,0.947% (active)
9,CC1=C(C=O)C2=C(C)C3(CC3)[C@@](C)(O)C(=O)C2=C1,26.1% (inactive)
10,O=C(/C=C/c1ccc(Cl)cc1Cl)c1nc2ccccc2n1Cc1ccc(F)cc1,29.4% (inactive)
11,CC[C@@]12CC(C(=O)OC)=C3Nc4cc5c(cc4[C@@]34CCN(C[C@H]3O[C@H]31)[C@@H]24)[C@@H]1[C@H](O5)[C@@H](O)[C@@]2(CC)CC(C(=O)OC)=C3Nc4cc(OC)ccc4[C@@]34CCN1[C@@H]24,22.2% (inactive)
12,C[C@H]1[C@H](OC(=O)CCC(=O)N(CCCc2cn(-c3ccc(CN4CCOCC4)cc3)nn2)CCNc2ccnc3cc(Cl)ccc23)O[C@@H]2OC3(C)CC[C@H]4[C@H](C)CC[C@@H]1[C@@]24OO3,29.2% (inactive)
13,CC[C@]12C=CCN3CC[C@@]4(c5ccc(OC)cc5N(C)[C@H]4[C@@](O)(C(=O)OC)[C@@H]1OC(=O)CCCC[P+](C1CCCCC1)(C1CCCCC1)C1CCCCC1)[C@@H]32,3.69% (active)
14,Cc1ccc2[nH]c(=S)n(-c3ccc(F)cc3)c(=O)c2c1,90% (inactive)
15,C=CC[Se]C(=O)c1cncc(C(=O)[Se]CC=C)c1,-65.8% (active)
16,O=C(/C=C/c1ccco1)c1nc2ccccc2n1Cc1ccc(Br)cc1,34.2% (inactive)
17,COc1cc2cc(C(=O)N3C[C@@H](CCl)c4c3cc(OC(=O)N3CCN(C)[C@@H]5CSSC[C@H]53)c3ccccc43)[nH]c2c(OC)c1OC,-24.8% (active)
18,O=C(/C=C/c1ccc(F)cc1)c1nc2ccccc2n1Cc1ccc(F)cc1,8.29% (active)
19,O=C(NCCCCC(c1ccc(F)cc1)c1ccc(F)cc1)Nc1ccc([N+](=O)[O-])c(C(F)(F)F)c1,-4.82% (active)
20,O=C(NC([Se])=NC1CCCCC1)c1ccccc1,51.3% (inactive)
